Data published in PubChem BioAssay (Tox21).
Results filed as inconclusive are left out. The source made the active and inactive calls. Unless noted, the call rests on the fitted dose curve; in most records, active means well fitted curve in the direction sought with a large enough effect in the repeat runs; inconclusive means weak or mixed curves; inactive means no such curve, though single readings can be large; an effect the other way counts as inactive or inconclusive.

Experiments:
[1] = qHTS assay to identify small molecule antagonists of the estrogen related receptor (ERR) signaling pathway from Tox21 library - cell viability counter screen (AID 1224834); further: nearly all actives have a fitted effect of over 30% in size
How it was run: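 CellTiter-Fluor fluorescence measured; ERR cells; 17.5 h compound incubation at 37 C; 30 min reagent step.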

[2] = molecular target: Luciferin 4-monooxygenase (Photinus pyralis) (UniProt P08659); assay: qHTS assay to identify small molecule inhibitors of firefly luciferase (AID 1224835); further: nearly all actives have a fitted effect of over 25% in size
Chain of Luciferin 4-monooxygenase (Photinus pyralis) (P08659 whole entry, looked up): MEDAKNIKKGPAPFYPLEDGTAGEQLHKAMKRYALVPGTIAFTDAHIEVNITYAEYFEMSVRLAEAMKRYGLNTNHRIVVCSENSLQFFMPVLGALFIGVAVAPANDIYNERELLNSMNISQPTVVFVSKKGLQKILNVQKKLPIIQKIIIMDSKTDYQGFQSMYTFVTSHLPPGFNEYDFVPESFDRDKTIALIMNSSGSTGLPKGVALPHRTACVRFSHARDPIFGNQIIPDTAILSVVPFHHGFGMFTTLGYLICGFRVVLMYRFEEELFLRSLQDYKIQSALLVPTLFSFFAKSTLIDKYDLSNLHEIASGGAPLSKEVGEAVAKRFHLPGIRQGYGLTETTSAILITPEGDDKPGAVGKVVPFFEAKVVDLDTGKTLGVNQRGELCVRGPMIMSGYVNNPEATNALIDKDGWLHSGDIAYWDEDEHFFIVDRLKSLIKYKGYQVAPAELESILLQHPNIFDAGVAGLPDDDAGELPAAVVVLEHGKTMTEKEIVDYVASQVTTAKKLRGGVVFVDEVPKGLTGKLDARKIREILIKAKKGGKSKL
How it was run: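 Inhibition of purified Photinus luciferase is measured by luminescence. Substrate levels (D-luciferin, ATP) sit at their KM values. Each compound is tested in a concentration series.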

[3] = qHTS assay to identify small molecule agonists of the constitutive androstane receptor (CAR) signaling pathway - cell viability counter screen (AID 1224836); further: nearly all actives have a fitted effect of over 45% in size
How it was run: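 Double-stable HepG2 hepatoma cells (hCAR plus CYP2B6-2.2kb) are treated for 23 h at 37 C with test compounds in 15-point concentration series. PK11195 at 0.75 uM final is co-added. Cell viability is quantified by CellTiter-Fluor.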

[4] = molecular target: Nuclear receptor subfamily 1 group I member 3 (Homo sapiens) (UniProt Q14994); assay: qHTS assay to identify small molecule antagonists of the constitutive androstane receptor (CAR) signaling pathway (AID 1224838);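 further: HepG2 cells stably expressing hCAR with CYP2B6 luciferase reporter stimulated by CITCO; nearly all actives have a fitted effect of over 40% in size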
Chain of Nuclear receptor subfamily 1 group I member 3 (Homo sapiens) (Q14994 whole entry, looked up): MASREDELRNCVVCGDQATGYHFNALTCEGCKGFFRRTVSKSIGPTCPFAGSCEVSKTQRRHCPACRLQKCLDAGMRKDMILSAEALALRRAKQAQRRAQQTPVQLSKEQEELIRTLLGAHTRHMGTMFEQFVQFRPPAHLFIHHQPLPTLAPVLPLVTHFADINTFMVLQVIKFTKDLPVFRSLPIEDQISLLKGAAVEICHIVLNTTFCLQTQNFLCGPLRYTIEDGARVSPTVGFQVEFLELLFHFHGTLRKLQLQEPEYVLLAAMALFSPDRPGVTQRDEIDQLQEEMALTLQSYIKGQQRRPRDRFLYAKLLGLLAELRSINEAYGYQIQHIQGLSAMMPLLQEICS
How it was run: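 Reporter luminescence was quantified after 24 h exposure of hCAR/CYP2B6-2.2kb double-stable HepG2 cells to compounds at 15 concentrations in the presence of 50 nM CITCO final.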

[5] = molecular target: Nuclear receptor subfamily 1 group I member 3 (Homo sapiens) (UniProt Q14994); assay: qHTS assay to identify small molecule agonists of the constitutive androstane receptor (CAR) signaling pathway (AID 1224839);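 further: HepG2 cells stably carrying human CAR and a CYP2B6 luciferase reporter; nearly all actives have a fitted effect of over 15% in size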
How it was run: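 Readout: firefly luciferase luminescence via ONE-Glo. System: HepG2 double-stable for hCAR and CYP2B6-2.2kb. Conditions: 15-point compound titration, PK11195 at 0.75 uM final, 24 h incubation.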

[6] = qHTS assay to identify small molecule antagonists of the estrogen related receptor signaling pathway with the pleiotropic PPARgamma coactivator (PGC) from Tox21 10K library - cell viability counter screen (AID 1224840; active means well fitted cell-killing curve with a large enough effect in the repeat runs, not every such curve was filed as active; further: nearly all actives have a fitted effect of over 40% in size)
How it was run: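 Here the PGC/ERR cells serve as a cytotoxicity control: they are exposed to compounds for 17.5 hours at 37 C, and live-cell signal is quantified using CellTiter-Fluor fluorescence.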

[7] = qHTS assay to identify small molecule antagonists of the estrogen related receptor signaling pathway with the pleiotropic PPARgamma coactivator (PGC) from Tox21 10K library (AID 1224841; call rule not given here; further: actives are mostly falling curves and most rising ones were filed inactive; nearly all actives have a fitted effect of over 50% in size)
How it was run: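 Each well held 2,000 PGC/ERR cells, pre-incubated six hours (37 C, 5% CO2). Test substances in DMSO were added by pin tool and left for 18 h at 37 C before luciferase detection by One-Glo.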

[8] = qHTS assay to identify small molecule agonists of the estrogen related receptor signaling pathway with the pleiotropic PPARgamma coactivator (PGC) from Tox21 10K library (AID 1224842); further: nearly all actives have a fitted effect of over 15% in size
How it was run: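 Luminescence from One-Glo (30 min, room temperature) measured after PGC/ERR cells had 18 h at 37 C with pinned compound (23 nL in DMSO). Cells had been seeded at 2,000 per well and pre-incubated 6 h.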

[9] = molecular target: Thyrotropin receptor (Homo sapiens) (UniProt P16473); assay: qHTS assay to identify small molecule agonists of the thyroid stimulating hormone receptor (TSHR) signaling pathway (AID 1224843; calls by dose curve; further: nearly all actives have a fitted effect of over 45% in size)
Chain of Thyrotropin receptor (Homo sapiens) (P16473 whole entry, looked up): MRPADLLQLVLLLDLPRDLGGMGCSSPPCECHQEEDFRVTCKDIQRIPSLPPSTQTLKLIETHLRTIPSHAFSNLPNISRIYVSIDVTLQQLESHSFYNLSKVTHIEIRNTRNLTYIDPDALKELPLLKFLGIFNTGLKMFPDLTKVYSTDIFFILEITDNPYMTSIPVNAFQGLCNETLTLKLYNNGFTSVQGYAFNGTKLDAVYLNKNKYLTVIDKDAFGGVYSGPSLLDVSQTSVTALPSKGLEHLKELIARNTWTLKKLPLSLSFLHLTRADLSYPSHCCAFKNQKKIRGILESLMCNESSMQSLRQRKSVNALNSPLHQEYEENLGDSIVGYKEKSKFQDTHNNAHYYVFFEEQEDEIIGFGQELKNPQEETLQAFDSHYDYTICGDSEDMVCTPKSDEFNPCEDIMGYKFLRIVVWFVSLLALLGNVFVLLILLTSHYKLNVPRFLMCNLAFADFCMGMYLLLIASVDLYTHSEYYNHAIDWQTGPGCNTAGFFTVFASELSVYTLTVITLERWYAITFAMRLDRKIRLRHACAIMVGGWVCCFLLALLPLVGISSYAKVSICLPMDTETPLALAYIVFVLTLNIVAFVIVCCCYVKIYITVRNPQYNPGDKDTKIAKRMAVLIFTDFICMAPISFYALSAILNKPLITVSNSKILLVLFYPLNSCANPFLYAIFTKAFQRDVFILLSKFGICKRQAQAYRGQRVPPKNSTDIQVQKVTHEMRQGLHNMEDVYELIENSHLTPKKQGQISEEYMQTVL
How it was run: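 HEK293 cells stably bearing the thyrotropin receptor were plated at 800 cells/well and challenged with compound (30 min, RT). Accumulated cAMP was quantified via cAMP-d2 competing for cryptate-tagged antibody.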

[10] = qHTS assay to identify small molecule agonists of the hypoxia (HIF-1) signaling pathway - cell viability counter screen (AID 1224844; calls by dose curve; further: nearly all actives have a fitted effect of over 50% in size)
How it was run: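 Multiplexed with the HRE beta-lactamase assay, this viability read used CellTiter-Glo luminescence (30 min, RT) on HRE-bla ME-180 cells treated 17 hrs with compounds in 0.5% dialyzed FBS medium.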

[11] = qHTS assay to identify small molecule agonists of H2AX (AID 1224845; active means well fitted activation curve with a large enough effect in the signal ratio in the repeat runs, not every such curve was filed as active; the % refers to the signal ratio)
How it was run: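 Phospho-H2AX Ser139 measured by HTRF (ex 320 nm; em 665 and 620 nm) after 24 hr antibody incubation. Compounds, 15 concentrations, 0.76% DMSO, were applied to CHO-K1 cells for 3hr at 37C before lysis.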

[12] = qHTS assay to identify small molecule agonists of the hypoxia (HIF-1) signaling pathway (AID 1224846; active means well fitted activation curve with a large enough effect in the signal ratio in the repeat runs, not every such curve was filed as active; the % refers to the signal ratio)
How it was run: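 Hypoxia-pathway activation was scored as increased beta-lactamase from an HRE-controlled reporter in ME-180 cells; plated at 2,000 cells per well with 0.5% dialyzed FBS, they were exposed 17 hrs to compounds and then given CCF4-AM.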

[13] = qHTS assay to identify small molecule agonists of H2AX - cell viability counter screen (AID 1224847; calls by dose curve;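 further: wild-type CHO-K1 cells; top concentration of the series differs between compounds; nearly all actives have a fitted effect of over 30% in size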)
How it was run: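 For this counter screen, overnight-attached CHO-K1 cells received test compounds (15 concentrations, 0.76% DMSO final); 3 hr later at 37C, CellTiter-Glo reagent was added and luminescence recorded after 30 min at room temperature.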

[14] = qHTS assay to identify small molecule antagonists of the estrogen related receptor (ERR) signaling pathway from Tox21 library (AID 1224848); further: nearly all actives have a fitted effect of over 50% in size
How it was run: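 Reading was by luminescence 30 min after ONE-Glo addition. Before that, ERR cells at 2,000 per well had rested 6 h at 37 C/5% CO2 and then received pin-tooled compounds in DMSO for 18 h at 37 C.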

[15] = qHTS assay to identify small molecule agonists of the estrogen related receptor (ERR) signaling pathway from Tox21 library (AID 1224849; calls by dose curve; further: nearly all actives have a fitted effect of over 15% in size); settings: ERR reporter cell line, ONE-Glo luciferase, 18 h; at 92.4 µM (top of the series) unless noted
How it was run: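 Six hours post-seeding at 37 C/5% CO2, ERR cells receive DMSO-solubilised compounds; after 18 h at 37 C, ONE-Glo reagent is applied and luminescence recorded.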

[16] = qHTS RealTime-Glo MT Cell Viability Assay in HepG2 cells - 24 hour (AID 1224867); further: nearly all actives have a fitted effect of over 50% in size
How it was run: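 Tox21 10K library screened in qHTS format on HepG2 cells carrying RealTime-Glo reagents. Compounds were added after a 5 h preincubation, and the luminescent signal from continuous culture was measured repeatedly during 40 h treatment.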

[17] = qHTS RealTime-Glo MT Cell Viability Assay in HEK293 cells - 32 hour (AID 1224868)
How it was run: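 Luminescence generated by NanoLuc from substrate produced by living HEK293 cells served as the viability signal. Each value reflects the reading at its stated time point during continuous 40 h compound exposure at 37 C.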

[18] = A CellTox Green Cytotoxicity Assay to monitor cytotoxicity in HEK293 cells - 0 hour (AID 1224869); further: nearly all actives have a fitted effect of over 50% in size
How it was run: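 Seeding of HEK293 cells together with cytotoxicity dye preceded a 5 h incubation at 37 C/5% CO2. Test compounds in DMSO were then added and fluorescence monitored across 40 h.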

[19] = qHTS assay to identify small molecule antagonists of the constitutive androstane receptor (CAR) signaling pathway - cell viability counter screen (AID 1224837); further: nearly all actives have a fitted effect of over 45% in size
How it was run: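 Using CellTiter-Fluor, viability is scored in HepG2 cells stably carrying hCAR and a 2.2kb CYP2B6 reporter after 23 hr compound exposure across 15 concentrations, with CITCO present at 50 nM.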
On the % scale 0 is the no-effect control and ±100 the full control effect.

CC(C)OC(=O)c1ccccc1
inactive: Potency [1] | Potency [2] | Potency [3] | Potency [4] | Potency [5] | Potency [6] | Potency [7] | outcome [8] | Potency [9] | Potency [10] | outcome [11] | outcome [12] | Potency [13] | Potency [14] | activity change, positive = activation [15] 0.248% | Potency [16] | Potency [17] | Potency [18]

CCCCCOC(=O)CCCCC
inactive: Potency [1] | Potency [2] | Potency [3] | Potency [19] | Potency [4] | Potency [5] | Potency [6] | Potency [7] | Potency [10] | outcome [11] | outcome [12] | Potency [13] | Potency [14] | activity change, positive = activation [15] 0.374% | Potency [16] | Potency [17] | Potency [18]

O=C1CCCCCCCCCCCN1
inactive: Potency [1] | Potency [2] | Potency [3] | Potency [19] | Potency [4] | Potency [6] | Potency [9] | Potency [10] | outcome [11] | outcome [12] | Potency [13] | Potency [16] | Potency [18]

CC(=O)OCC(=O)[C@@]1(O)CC[C@H]2[C@@H]3CCC4=CC(=O)CC[C@]4(C)[C@H]3C(=O)C[C@@]21C
inactive: Potency [1] | Potency [2] | Potency [3] | Potency [6] | Potency [10] | outcome [11] | Potency [13] | Potency [16] | Potency [17] | Potency [18]

C1OCOCO1
inactive: Potency [1] | Potency [2] | Potency [3] | Potency [4] | Potency [5] | Potency [6] | Potency [7] | outcome [8] | Potency [9] | Potency [10] | outcome [11] | outcome [12] | Potency [13] | activity change, positive = activation [15] 6.76% | Potency [16] | Potency [17] | Potency [18]

CC(=O)Nc1c(I)cc(I)c(C(=O)O)c1I
inactive: Potency [1] | Potency [2] | Potency [3] | Potency [4] | Potency [5] | Potency [6] | Potency [7] | Potency [10] | outcome [11] | outcome [12] | Potency [13] | Potency [14] | activity change, positive = activation [15] 7.03% [at 42.5 µM] | Potency [16] | Potency [17] | Potency [18]

N[C@@H](C(=O)N[C@@H]1C(=O)N2C(C(=O)O)=C(Cl)CS[C@H]12)c1ccccc1
inactive: viability change, negative = cytotoxic [1] 3.31% [at 8.39 µM] | activity change, negative = inhibition [2] -5.09% [at 10.5 µM] | viability change, negative = cytotoxic [3] 0.971% [at 8.39 µM] | activity, negative = inhibition [4] -13.2% [at 8.39 µM] | activation [5] -1.38% [at 8.39 µM] | viability change, negative = cytotoxic [6] 10.3% [at 8.39 µM] | activity, negative = inhibition [7] -0.314% [at 8.39 µM] | activation [8] -0.0958% [at 8.39 µM] | activation [9] -0.277% [at 8.39 µM] | activity change, negative = cytotoxicity [10] 1.81% [at 6.97 µM] | activation (H2AX phosphorylation) [11] 0.237% [at 14 µM] | activity change, negative = cytotoxicity [13] -0.534% [at 14 µM] | activity, negative = inhibition [14] 7.8% [at 8.39 µM] | activity change, positive = activation [15] 4.35% [at 8.39 µM] | activity change, negative = cytotoxicity [16] 0.732% [at 6.97 µM] | activity change, negative = cytotoxic [17] 8.14% [at 6.97 µM] | cytotoxicity [18] 2.09% [at 6.97 µM]
